Reference: the supplement of paper PMC10849652
The full data set covers some 7,900 targets. This sample favours those with a hit. About 0.6% of all pairs of compound and target were hits. Values without a mark were called inactive.

What was measured:
Assay in all cases: log2 fold change, soluble protein after heating vs DMSO (PISA); higher = thermal stabilisation; K562 cells, 10 uM, 30 min; active = over 0.2 and 3.5 SD of the protein, either way, in both replicates (recomputed)
IRAK-1-4 Inhibitor I = compound: C1COCCN1CCN2C3=CC=CC=C3N=C2NC(=O)C4=CC(=CC=C4)[N+](=O)[O-] [IRAK-1-4 Inhibitor I]
Outline: (§1)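 K562 cells at 2×10^6 cells/mL were treated for 30 min with 10 μM compound, and aliquots were heated for 3 min over 48°C-58°C before pooling. Extraction used PBS with 0.5% NP-40 at 4°C, and soluble protein was the supernatant after 21,000xg for 90 min, measured by TMTpro 16plex LC-MS/MS with channel sums equalised. Thermal stability values, relative to control samples and from duplicates, are log2 fold changes.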

ibrutinib = compound: C=CC(=O)N1CCC[C@@H](n2nc(-c3ccc(Oc4ccccc4)cc3)c3c(N)ncnc32)C1 [ibrutinib]
Outline: as §1

[1] = compound: CC(=O)c1cnc2ccc(-c3cc(Cl)c(O)c(Cl)c3)nc2c1N[C@H]1CC[C@H](CN(C)C)CC1
Outline: as §1

ralimetinib = compound: CC(C)(C)Cn1c(N)nc2ccc(-c3[nH]c(C(C)(C)C)nc3-c3ccc(F)cc3)nc21 [ralimetinib]
Outline: as §1

[2] = compound: CC(C)(O)CC(=O)NCCn1ccc2ncnc(Nc3ccc(Oc4cccc(C(F)(F)F)c4)c(Cl)c3)c21
Outline: as §1

[3] = compound: CC(C)C1=C2N=C(C=C(N2N=C1)NCC3=CC=CC=C3)NCCCCCCN
Outline: as §1

[4] = compound: CC(C)C[C@@H](C=O)NC(=O)[C@H](CC(C)C)NC(=O)[C@H](CC(C)C)NC(=O)OCc1ccccc1
Outline: as §1

pinometostat = compound: CC(C)N(C[C@H]1O[C@@H](n2cnc3c(N)ncnc32)[C@H](O)[C@@H]1O)[C@H]1C[C@@H](CCc2nc3cc(C(C)(C)C)ccc3[nH]2)C1 [pinometostat]
Outline: as §1

[5] = compound: CC1=C(C(CC(=O)N1)C2=CC=C(C=C2)C(F)(F)F)C(=O)NC3=C(C=C4C(=C3)C=NN4)F
Outline: as §1

[6] = compound: CC1=C(C2=C(C=C1)C(=O)C3=CC=CC=C3N2CCCN)C
Outline: as §1

[7] = compound: CC1=C(C=C(C=C1)NC(=O)C2=CC(=CC=C2)C(C)(C)C#N)NC3=CC4=C(C=C3)N=CN(C4=O)C
Outline: as §1

[8] = compound: CC1=C(C=C(C=C1)NC(=O)C2=CC(=CC=C2)N(C)C)NC(=O)C3=CC=C(C=C3)O
Outline: as §1

[9] = compound: CC1=CC=C(C=C1)SC2=C3C=C(SC3=CN=C2)C(=O)N
Outline: as §1

[10] = compound: CC1=NC(=CC=C1)C2=C(N=C(N2)C(C)(C)C)C3=CC4=NC=CN=C4C=C3
Outline: as §1

Nexturastat A = compound: CCCCN(Cc1ccc(C(=O)NO)cc1)C(=O)Nc1ccccc1 [Nexturastat A]
Outline: as §1

vemurafenib = compound: CCCS(=O)(=O)Nc1ccc(F)c(C(=O)c2c[nH]c3ncc(-c4ccc(Cl)cc4)cc23)c1F [vemurafenib]
Outline: as §1

[11] = compound: CCCS(=O)(=O)Nc1ccc(F)c(C(=O)c2c[nH]c3ncc(Cl)cc23)c1F
Outline: as §1

[12] = compound: CCCc1cc(C)[nH]c(=O)c1CNC(=O)c1cc(-c2ccnc(N3CCN(C)CC3)c2)cc2c1cnn2C(C)C
Outline: as §1

givinostat = compound: CCN(CC)Cc1ccc2cc(COC(=O)Nc3ccc(C(=O)NO)cc3)ccc2c1 [givinostat]
Outline: as §1

barasertib = compound: CCN(CCCOc1ccc2c(Nc3cc(CC(=O)Nc4cccc(F)c4)[nH]n3)ncnc2c1)CCOP(=O)(O)O [barasertib]
Outline: as §1

UniProt Q15075, sequence (Q15075 whole entry, looked up): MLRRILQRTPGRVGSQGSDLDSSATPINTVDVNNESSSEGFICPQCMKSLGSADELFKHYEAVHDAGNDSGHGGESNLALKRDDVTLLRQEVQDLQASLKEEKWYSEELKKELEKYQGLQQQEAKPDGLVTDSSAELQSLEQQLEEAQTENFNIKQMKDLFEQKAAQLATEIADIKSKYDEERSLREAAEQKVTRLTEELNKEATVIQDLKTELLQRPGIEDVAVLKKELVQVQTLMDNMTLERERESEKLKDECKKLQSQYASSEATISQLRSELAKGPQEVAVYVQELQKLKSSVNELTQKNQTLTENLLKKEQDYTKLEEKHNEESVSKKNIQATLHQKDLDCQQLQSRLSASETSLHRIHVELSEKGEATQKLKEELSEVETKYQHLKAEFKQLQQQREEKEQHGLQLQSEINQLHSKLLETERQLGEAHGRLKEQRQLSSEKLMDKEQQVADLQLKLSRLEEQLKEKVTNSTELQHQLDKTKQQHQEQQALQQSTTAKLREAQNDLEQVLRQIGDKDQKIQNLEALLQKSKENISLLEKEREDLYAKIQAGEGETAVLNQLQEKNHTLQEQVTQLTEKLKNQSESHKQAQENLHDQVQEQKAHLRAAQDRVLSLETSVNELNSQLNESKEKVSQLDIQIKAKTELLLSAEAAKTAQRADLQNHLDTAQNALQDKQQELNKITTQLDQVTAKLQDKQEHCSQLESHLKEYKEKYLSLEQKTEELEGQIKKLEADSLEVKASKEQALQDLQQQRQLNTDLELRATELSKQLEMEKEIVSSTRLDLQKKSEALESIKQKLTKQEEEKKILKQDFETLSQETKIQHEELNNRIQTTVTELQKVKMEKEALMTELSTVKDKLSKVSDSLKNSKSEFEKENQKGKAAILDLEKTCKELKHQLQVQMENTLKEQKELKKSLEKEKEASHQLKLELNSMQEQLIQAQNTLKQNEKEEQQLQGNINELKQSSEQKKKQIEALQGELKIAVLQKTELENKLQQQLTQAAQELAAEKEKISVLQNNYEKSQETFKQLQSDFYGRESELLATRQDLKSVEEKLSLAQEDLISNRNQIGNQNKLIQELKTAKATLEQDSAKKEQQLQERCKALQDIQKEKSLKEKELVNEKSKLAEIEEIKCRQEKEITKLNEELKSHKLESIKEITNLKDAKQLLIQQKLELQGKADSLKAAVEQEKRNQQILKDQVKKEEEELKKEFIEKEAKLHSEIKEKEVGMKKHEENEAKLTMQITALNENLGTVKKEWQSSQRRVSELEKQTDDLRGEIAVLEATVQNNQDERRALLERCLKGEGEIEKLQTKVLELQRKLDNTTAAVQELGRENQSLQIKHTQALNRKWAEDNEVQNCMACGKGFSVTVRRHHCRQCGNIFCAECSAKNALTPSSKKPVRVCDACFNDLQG
UniProt O94905, sequence (O94905 whole entry, looked up): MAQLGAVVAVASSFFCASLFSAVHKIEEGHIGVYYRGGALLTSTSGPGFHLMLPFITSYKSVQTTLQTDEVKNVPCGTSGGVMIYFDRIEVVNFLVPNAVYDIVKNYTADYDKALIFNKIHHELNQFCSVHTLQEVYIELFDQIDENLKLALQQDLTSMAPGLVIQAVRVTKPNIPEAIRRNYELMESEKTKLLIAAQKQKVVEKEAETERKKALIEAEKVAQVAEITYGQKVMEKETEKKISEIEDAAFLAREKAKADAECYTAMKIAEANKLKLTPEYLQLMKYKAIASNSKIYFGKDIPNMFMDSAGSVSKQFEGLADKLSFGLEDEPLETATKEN
UniProt Q9UPT5, sequence (Q9UPT5 whole entry, looked up): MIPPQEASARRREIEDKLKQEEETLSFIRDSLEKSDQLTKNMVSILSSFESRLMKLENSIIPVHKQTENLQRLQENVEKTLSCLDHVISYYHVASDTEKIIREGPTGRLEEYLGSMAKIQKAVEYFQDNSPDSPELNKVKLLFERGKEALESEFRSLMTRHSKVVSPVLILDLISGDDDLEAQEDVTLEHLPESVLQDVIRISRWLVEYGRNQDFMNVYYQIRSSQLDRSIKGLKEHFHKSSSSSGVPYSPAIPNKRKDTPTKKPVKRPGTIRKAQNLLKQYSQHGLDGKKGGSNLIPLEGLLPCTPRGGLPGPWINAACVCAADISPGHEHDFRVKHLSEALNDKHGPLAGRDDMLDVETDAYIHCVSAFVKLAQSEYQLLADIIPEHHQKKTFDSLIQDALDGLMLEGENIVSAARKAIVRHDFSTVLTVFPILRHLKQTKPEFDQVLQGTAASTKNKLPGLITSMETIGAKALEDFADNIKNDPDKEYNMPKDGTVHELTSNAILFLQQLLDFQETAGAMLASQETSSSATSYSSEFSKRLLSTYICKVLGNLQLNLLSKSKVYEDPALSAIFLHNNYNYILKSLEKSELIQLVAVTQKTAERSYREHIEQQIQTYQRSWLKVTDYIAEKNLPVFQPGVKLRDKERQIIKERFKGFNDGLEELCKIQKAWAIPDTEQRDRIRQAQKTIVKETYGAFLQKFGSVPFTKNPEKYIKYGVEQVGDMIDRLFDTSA
UniProt O00148, sequence (O00148 whole entry, looked up): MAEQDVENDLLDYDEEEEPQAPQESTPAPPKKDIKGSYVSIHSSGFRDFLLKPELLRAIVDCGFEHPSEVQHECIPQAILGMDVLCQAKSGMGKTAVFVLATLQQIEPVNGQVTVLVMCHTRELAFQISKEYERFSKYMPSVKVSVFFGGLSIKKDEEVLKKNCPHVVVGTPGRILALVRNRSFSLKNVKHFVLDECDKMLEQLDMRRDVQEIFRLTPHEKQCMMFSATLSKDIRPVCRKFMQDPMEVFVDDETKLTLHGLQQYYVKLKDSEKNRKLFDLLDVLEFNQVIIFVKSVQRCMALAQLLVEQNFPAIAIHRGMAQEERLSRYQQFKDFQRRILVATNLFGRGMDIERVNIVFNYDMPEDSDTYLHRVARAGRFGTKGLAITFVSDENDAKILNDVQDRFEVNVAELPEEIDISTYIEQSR
UniProt Q13011, sequence (Q13011 whole entry, looked up): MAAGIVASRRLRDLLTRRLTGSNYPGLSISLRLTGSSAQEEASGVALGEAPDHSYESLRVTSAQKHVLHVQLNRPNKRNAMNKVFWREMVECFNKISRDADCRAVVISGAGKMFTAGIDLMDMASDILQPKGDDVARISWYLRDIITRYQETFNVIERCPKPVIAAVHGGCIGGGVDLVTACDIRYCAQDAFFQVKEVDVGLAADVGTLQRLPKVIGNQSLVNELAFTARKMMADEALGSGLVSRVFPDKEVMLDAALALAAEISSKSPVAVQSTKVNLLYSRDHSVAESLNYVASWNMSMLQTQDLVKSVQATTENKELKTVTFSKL
UniProt P07711, sequence (P07711 whole entry, looked up): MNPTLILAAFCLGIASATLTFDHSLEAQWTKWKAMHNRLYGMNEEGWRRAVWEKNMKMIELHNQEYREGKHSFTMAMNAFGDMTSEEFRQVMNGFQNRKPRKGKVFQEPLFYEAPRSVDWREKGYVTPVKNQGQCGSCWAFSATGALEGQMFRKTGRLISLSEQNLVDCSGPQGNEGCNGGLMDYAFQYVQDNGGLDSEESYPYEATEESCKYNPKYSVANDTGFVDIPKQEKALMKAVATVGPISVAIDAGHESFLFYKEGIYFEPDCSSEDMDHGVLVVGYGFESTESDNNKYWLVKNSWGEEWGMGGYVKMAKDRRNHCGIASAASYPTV
UniProt O60911, sequence (O60911 whole entry, looked up): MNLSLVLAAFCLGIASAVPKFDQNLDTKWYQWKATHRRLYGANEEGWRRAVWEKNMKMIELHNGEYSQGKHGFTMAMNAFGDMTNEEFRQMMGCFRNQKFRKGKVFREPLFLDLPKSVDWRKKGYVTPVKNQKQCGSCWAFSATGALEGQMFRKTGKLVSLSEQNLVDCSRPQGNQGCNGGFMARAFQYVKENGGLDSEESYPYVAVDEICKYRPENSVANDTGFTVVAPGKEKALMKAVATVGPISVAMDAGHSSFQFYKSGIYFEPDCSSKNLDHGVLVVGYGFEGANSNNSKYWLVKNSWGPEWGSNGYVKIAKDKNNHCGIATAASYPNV
UniProt Q9NX74, sequence (Q9NX74 whole entry, looked up): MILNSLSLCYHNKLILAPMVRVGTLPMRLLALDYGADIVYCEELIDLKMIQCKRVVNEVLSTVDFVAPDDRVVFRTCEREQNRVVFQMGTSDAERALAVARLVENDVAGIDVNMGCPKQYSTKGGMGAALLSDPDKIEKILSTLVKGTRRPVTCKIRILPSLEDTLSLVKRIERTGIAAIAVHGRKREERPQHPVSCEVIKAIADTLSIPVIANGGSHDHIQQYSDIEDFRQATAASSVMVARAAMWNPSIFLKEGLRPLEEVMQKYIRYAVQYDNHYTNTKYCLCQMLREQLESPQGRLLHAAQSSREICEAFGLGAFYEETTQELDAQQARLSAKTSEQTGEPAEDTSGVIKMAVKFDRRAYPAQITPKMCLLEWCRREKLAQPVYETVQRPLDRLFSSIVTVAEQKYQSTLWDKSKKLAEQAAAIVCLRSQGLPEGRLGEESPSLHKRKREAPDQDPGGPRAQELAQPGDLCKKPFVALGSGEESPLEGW
UniProt P29692, sequence (P29692 whole entry, looked up): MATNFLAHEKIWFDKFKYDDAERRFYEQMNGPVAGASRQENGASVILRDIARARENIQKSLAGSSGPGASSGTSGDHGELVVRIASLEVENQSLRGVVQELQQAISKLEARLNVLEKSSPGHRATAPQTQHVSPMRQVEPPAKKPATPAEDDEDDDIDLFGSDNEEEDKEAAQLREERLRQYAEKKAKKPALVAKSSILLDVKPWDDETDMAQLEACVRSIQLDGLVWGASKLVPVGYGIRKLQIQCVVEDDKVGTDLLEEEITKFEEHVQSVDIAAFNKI
UniProt P23919, sequence (P23919 whole entry, looked up): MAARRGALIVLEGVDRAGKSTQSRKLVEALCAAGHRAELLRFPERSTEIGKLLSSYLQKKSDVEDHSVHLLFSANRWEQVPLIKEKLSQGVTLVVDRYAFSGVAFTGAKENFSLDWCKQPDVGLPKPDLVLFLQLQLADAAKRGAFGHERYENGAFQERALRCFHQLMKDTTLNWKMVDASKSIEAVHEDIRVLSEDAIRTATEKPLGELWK

| Target | log2 fold change (IRAK-1-4 Inhibitor I) | log2 fold change (ibrutinib) | log2 fold change [1] | log2 fold change (ralimetinib) | log2 fold change [2] | log2 fold change [3] | log2 fold change [4] | log2 fold change (pinometostat) | log2 fold change [5] | log2 fold change [6] | log2 fold change [7] | log2 fold change [8] | log2 fold change [9] | log2 fold change [10] | log2 fold change (Nexturastat A) | log2 fold change (vemurafenib) | log2 fold change [11] | log2 fold change [12] | log2 fold change (givinostat) | log2 fold change (barasertib) |
| --- | --- | --- | --- | --- | --- | --- | --- | --- | --- | --- | --- | --- | --- | --- | --- | --- | --- | --- | --- | --- |
| CTSV (UniProt O60911) | 0.032 | -0.002 | 0.09 | -0.035 | -0.005 | -0.917 (active) | 0.14 | 0.011 | -0.054 | 0.125 | 0 | 0.019 | 0 | -0.017 | -0.043 | -0.021 | -0.006 | -0.062 | 0.194 | 0.032 |
| ECH1 (UniProt Q13011) | 0.056 | -0.003 | -0.058 | 0.087 | -0.112 | -0.164 | -0.033 | 0.003 | 0.086 | 0.076 | 0.005 | -0.027 | 0.044 | 0.014 | -0.032 | 0.012 | -0.003 | -0.065 | 0.129 | 0.035 |
| DUS2 (UniProt Q9NX74) | 0.014 | 0.041 | -0.063 | 0.033 | -0.161 | 0.043 | 0.044 | -0.001 | 0.035 | -0.1 | -0.028 | -0.022 | -0.022 | 0.04 | -0.015 | -0.004 | 0.099 | 0.039 | 0.062 | -0.062 |
| ERLIN2 (UniProt O94905) | -0.089 | 0.001 | 0.058 | 0.004 | 0 | -0.296 (active) | 0.035 | 0.093 | 0.021 | 0.013 | -0.045 | -0.024 | 0.009 | -0.037 | 0.104 | -0.062 | 0.008 | 0.12 | 0.038 | -0.003 |
| EFCAB14 (UniProt O75071) | -0.016 | 0.043 | -0.196 | 0.135 | -0.009 | -0.127 | -0.063 | -0.061 | -0.035 | 0.006 | -0.034 | 0.061 | 0.022 | -0.011 | -0.032 | -0.049 | 0.012 | 0.023 | 0.054 | -0.01 |
| DTYMK (UniProt P23919) | 0.076 | -0.003 | -0.02 | -0.056 | -0.178 | -0.029 | -0.013 | 0.039 | -0.01 | 0.084 | -0.001 | 0.05 | 0 | 0.015 | -0.009 | -0.017 | -0.069 | -0.1 | -0.007 | -0.011 |
| EEF1D isoform 2 (UniProt P29692) | -0.038 | -0.039 | 0.012 | 0.026 | -0.006 | -0.051 | 0.029 | 0.065 | 0.002 | 0.039 | 0.039 | -0.034 | -0.012 | -0.003 | 0.029 | -0.044 | 0.049 | -0.004 | 0.038 | 0.02 |
| EXOC7 (UniProt Q9UPT5) | -0.047 | -0.029 | 0.002 | 0.049 | -0.109 | -0.276 | 0.044 | 0.043 | 0.041 | 0.045 | -0.116 | -0.057 | -0.014 | -0.05 | 0.065 | 0.032 | 0.07 | 0.079 | 0.09 | 0.036 |
| EEA1 (UniProt Q15075) | 0.037 | 0.002 | 0.02 | -0.068 | 0.013 | 0.025 | -0.022 | -0.041 | 0.001 | -0.004 | -0.027 | 0.009 | 0.009 | 0.011 | -0.035 | -0.024 | 0.003 | -0.036 | -0.01 | 0.009 |
| DDX39A (UniProt O00148) | -0.034 | 0.099 | -0.224 | 0.003 | -0.142 | -0.327 (active) | 0.042 | 0.075 | 0.092 | -0.28 | -0.018 | -0.016 | 0.02 | 0.027 | 0.015 | 0.004 | 0.017 | 0.074 | 0.076 | 0.035 |
| FAM117A (UniProt Q9C073) | -0.004 | 0.001 | -0.833 (active) | -0.125 | -0.068 | -0.102 | 0.126 | -0.003 | 0.042 | 0.011 | 0.036 | 0.013 | -0.007 | -0.034 | 0.004 | -0.023 | -0.004 | -0.001 | 0.109 | 0.053 |
| CTSL (UniProt P07711) | 0.068 | 0.009 | 0.099 | 0.022 | -0.014 | -0.412 (active) | 0.098 | -0.006 | -0.01 | -0.031 | -0.083 | 0.014 | -0.049 | 0.013 | 0.085 | -0.023 | -0.05 | 0.033 | 0.121 | 0.092 |
